Rows were chosen to be rich in hits. Some 1.2% of all compounds tested hit in one or more screens of this group.
Anesthetic bind: binds horse apoferritin like a general anesthetic. P02791. apoferritin/1-aminoanthracene competitive binding, fluorescence. 350,000 tested, 0.074% active. Potency, µM (titrated, usually from 77.5 µM), inactives show at the highest dose activity change, negative = displacement, most hits filed as inhibitors. AID 485281; also: % is scaled to controls: 0 for no effect and ±100 for the full control effect; nearly all actives have a fitted effect of over 20% in size
Target sequence (P02791 2-175 limits assumed): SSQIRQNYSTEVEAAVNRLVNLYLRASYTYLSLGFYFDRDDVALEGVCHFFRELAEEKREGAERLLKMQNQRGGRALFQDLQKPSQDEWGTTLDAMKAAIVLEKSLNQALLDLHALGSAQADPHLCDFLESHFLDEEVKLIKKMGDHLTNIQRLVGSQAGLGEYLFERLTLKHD
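10 uM apoferritin + 50% sat. 1-AMA, PBS; cpd 10 min RT; Ex380/Em535 endpoint; normalized to free probe vs complex; 4-param Hill fit; propofol titration as pos. ctrl.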
RGS12 GoLoco inh: RGS12 GoLoco-Gai1 interaction inhibition; Gai1:RGS12 GoLoco peptide FP, rhodamine, 10 min; AID 880; Potency, µM (top dose mostly 61.6 µM), inactives show top-dose activity, negative = inhibition, actives largely listed as inhibitors; P63096; 230,000 tested, 0.44% active; active = well fitted inhibition curve with a large enough effect, not every such curve was filed as active; inactive = no such curve, though single readings can be large or run the other way; also: % is scaled to controls: 0 for no effect and ±100 for the full control effect; nearly all actives have a fitted effect of over 30% in size
Target sequence (P63096 whole entry, looked up): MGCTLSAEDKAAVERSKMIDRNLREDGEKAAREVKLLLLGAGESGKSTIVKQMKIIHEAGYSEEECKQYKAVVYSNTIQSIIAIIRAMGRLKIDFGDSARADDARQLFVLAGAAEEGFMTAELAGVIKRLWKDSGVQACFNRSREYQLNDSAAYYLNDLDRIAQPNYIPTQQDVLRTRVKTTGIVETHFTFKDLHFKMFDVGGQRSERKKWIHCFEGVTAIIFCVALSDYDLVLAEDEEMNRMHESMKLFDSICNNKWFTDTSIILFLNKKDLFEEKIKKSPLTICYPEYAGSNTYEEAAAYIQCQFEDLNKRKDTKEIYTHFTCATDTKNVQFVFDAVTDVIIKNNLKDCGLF
BRCA1 expr up: increases BRCA1 expression | 380,000 tested, 1.1% active | AID 624202 | MCF7-BRCA1-FFLuc reporter, luminescence, 48 h; response scale: scaled: vehicle 0%, 10 µM genistein 100% | Potency, µM (titrated, usually from 46.1 µM), for inactives: top-dose activation, usual class: activators; also: nearly all actives have a fitted effect of over 80% in size
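MCF7 cells carrying a BRCA1-firefly luciferase reporter (2000 cells/well, phenol-red free MEM) were attached for 2 h at 37 °C, then given compounds for 48 h. Luminescence was read 15 min after luciferase reagent; activity normalized to genistein (10 microM) and DMSO.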
ERG Ets-DNA blk: blocks human ERG Ets domain binding to DNA; Potency, µM (series often up to 76.9 µM), for inactives: at the highest dose FP activity, negative = inhibition, hits mostly inhibitors; P11308; 370,000 tested, 0.028% active; fluorescence polarization, His-ERG Ets domain / labelled DNA; AID 624246; active = well fitted inhibition curve with a large enough effect in the polarisation, with a control signal flat; inconclusive = small, poorly fitted or top-dose-only effect, or effect the other way, or a change in a side signal; inactive = no such curve, though single readings can be large or run the other way; the % refers to the polarisation;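 also: polarization taken with two DNA probes labelled with fluorescein and Texas red; % of control where 0% means no effect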
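His-tagged ERG Ets domain (1 uM in the protein solution; 300mM KCl, 50mM Tris-HCl, 1mM EDTA, 1mM DTT, pH 7.5) received compound, then a probe mix of 5 nM fluorescein-DNA and 100nM Texas-615-DNA. Fluorescence polarization was read for both dyes.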
* marks the source's active call; other numbers are inactive results; ? = inconclusive; . = no result shown; [ ] = remark or other dose. Unless noted, calls follow the shape of the dose curve; as a rule, active = well fitted curve in the direction sought with a large enough effect; inconclusive = small, poorly fitted or top-dose-only effect, or another doubt; inactive = no such curve, though single readings can be large; an effect the other way counts as inactive or inconclusive. Potency is read from the fitted curve at half-maximal effect.

SMILES | Anesthetic bind | RGS12 GoLoco inh | BRCA1 expr up | ERG Ets-DNA blk
Cc1nc(-c2ccc(NC(=O)c3ccc(Br)o3)cc2)cs1 | ? | . | 11.2µM* | -2.1%
Cc1ccccc1C(=O)Nc1ccc2c(c1)nc(CCNC(=O)c1ccco1)n2C | -11.1% | . | 43.9% | 9.2%
CN1/C(=C/C(=O)c2cccs2)Sc2ccccc21 | -2.4% | 13.1% | . | .
CC1CCN(c2ccc3nnc(CCC(=O)NC(C)C)n3n2)CC1 | 0.2% | . | 1.1% | 24.5%
CC(=O)OCOC(=O)CN(CC(=O)OCOC(C)=O)c1ccccc1OCCOc1ccccc1N(CC(=O)OCOC(C)=O)CC(=O)OCOC(C)=O | 82.5% | 3.0% | . | .
c1csc(-c2nc(N3CCN(Cc4ccc5c(c4)OCCO5)CC3)c3ccccc3n2)c1 | . | . | 5.1% | .
CC(C)C(=O)Nc1ccc(-c2csc(-c3ccccc3)n2)cc1 | -6.0% | -1.8% | 5.01µM* | -14.5%
Cc1cc[n+](CC#N)cc1 | . | . | 0.5% | .
O=c1oc(CCCO)cc2ccc(/C=C/c3cccc([N+](=O)[O-])c3)cc12 | . | . | 6.31µM* | 0.3%
Cn1c(/C(C#N)=C(\O)CN2CCN(Cc3ccccc3)CC2)nc2ccccc21 | -12.1% | 5.1% | -10.0% | 4.2%
COc1cc(Cl)c(NC(=O)CN(C)S(=O)(=O)c2ccc3c(c2)CCCC(=O)N3)c(OC)c1 | -21.8% | . | -14.9% | -1.4%
CC(C)(C)C1CCC(OC(=O)C[N+]2(C)CCCCC2)CC1 (stereo not given) | -3.1% | 8.91µM* | -17.2% | -13.5%
Cc1cc(NC(=O)c2cc(C(C)C)on2)no1 | 5.2% | 0.5% | 11.2µM* | 3.4%
COCC(=O)n1nc(-c2ccccc2)nc1NCc1cccs1 | -7.2% | 5.7% | 10µM* | 5.1%
CC1(C)CC(=O)c2c(noc2-c2ccccc2)C1 | 10µM* | 6.8% | 47.0% | 1.9%
CCOC(=O)CNC(=O)C1CCCCC1 | . | . | 9.4% | .
Cc1cc(Br)ccc1NC(=O)COc1cc(=O)n(C)c2ccccc12 | 53.4% | . | -1.0% | 5.4%
CCOc1ccc(NC(=O)c2nccnc2CO)cc1 | -11.8% | -5.6% | 5.62µM* | -4.3%
O=C(Nc1nc(-c2ccccc2)cs1)c1ccco1 | -7.9% | -6.7% | 7.08µM* | 3.3%
O=C(Nc1ccc2c(c1)OCO2)c1ccc(=O)[nH]n1 | 0.6% | -2.8% | 11.2µM* | 1.8%
CCn1c(COc2ccccc2)nc2ccccc21 | -15.9% | -4.6% | 101.6% | -0.3%
COc1cccc2c1C(=O)c1c(O)c3c(c(O)c1C2=O)C[C@](O)(C(=O)CO)C[C@H]3O[C@@H]1C[C@H](N)[C@H](O)[C@H](C)O1 | 1.0%[29.3 µM] | 2.24µM* | . | .
Cc1ccc(SC/C(O)=C(\C#N)c2nc3ccccc3n2C)cc1 | -16.7% | 7.8% | 12.6µM* | -10.8%
COc1ccc(C2OC3=C(Nc4cc(C)c(C)cc4N3)C2=O)cc1 (stereo not given) | -2.1% | 7.6% | 2.82µM* | 1.9%
CC(=O)N1CCN(c2ccc(NC(=O)c3cccc(Cl)c3)cc2)CC1 | -5.1% | . | 11.2µM* | -2.2%
SMILES | Anesthetic bind | RGS12 GoLoco inh | BRCA1 expr up | ERG Ets-DNA blk
COc1ccc(C(=O)Nc2ccccc2C(N)=O)cc1 | -9.5% | 2.8% | 6.31µM* | -2.6%
Cc1ccc(S(=O)(=O)CNC(=O)c2ccccc2)cc1 | 1.1% | -14.3% | 1.0% | -1.3%
CCNc1ccc2noc3c2c1C(=O)c1ccccc1-3 | ? | 3.98µM* | 51.2% | ?
Cc1ccc(Nc2ncc3c(n2)CC(C)(C)CC3=O)cc1 | -19.7% | 2.9% | 2µM* | -3.0%
Cc1cccc(N/N=C2/COC(C)(C)CC2=O)c1 | -22.9% | -2.1% | 7.94µM* | -10.2%
CN(C)c1ccc(/C=C2\C=Cc3ccccc32)c(F)c1 | . | . | 5.5% | .
Cc1cc(=O)[nH]c(-c2ccccc2)n1 | -5.5% | 5.6% | 9.2% | -0.5%
CCn1c(CSc2n[nH]c(N)n2)nc2cc(C(=O)O)ccc21 | -0.1% | 3.55µM* | -12.0% | 15.8µM*
Cc1noc(C)c1S(=O)(=O)NCCc1csc2nc(-c3ccc(Cl)cc3)nn12 | 4.6% | . | . | -11.1%
Cc1cccn2c(=O)c(C=NCc3ccccc3)c(NCCO)nc12 | -10.1% | 1.2% | 13.2% | .
O=C(c1cccs1)n1nc(-c2ccccc2)nc1NCc1ccco1 | 2.8% | 11.2% | 13.3% | -2.5%
Cc1ccc(OCc2cc(C(=O)N(CCO)Cc3cccs3)no2)cc1C | ? | . | 11.2µM* | 3.9%
O=C(O)c1ccc(-c2ccc(OS(=O)(=O)c3ccccc3F)cc2)cc1 | 3.8% | . | 12.6µM* | 0.1%
CCCC1OC23CCCCC2C(C#N)(C(=N)O3)C1(C#N)C#N (stereo not given) | 118.6% | 28.2µM* | -2.8% | -8.1%
CN(N=O)c1ccc(/C=C/c2ccccc2)cc1 | . | . | 5.62µM* | .
NC(=O)c1cc(Cc2ccccc2)sc1NC(=O)c1ccco1 | -2.7% | -5.8% | 7.94µM* | 8.0%
Cc1cccc(COc2ncnc3nc[nH]c23)c1 | -7.6% | 0.4% | 10µM* | 12.1%
CN(C(=O)C1CCC(=O)N(Cc2cccc(F)c2)C1)C1CCCCC1 (stereo not given) | -9.0% | . | 7.94µM* | 6.8%
O=C(Nc1nnc(C2CCCO2)s1)c1ccc(Br)cc1 (stereo not given) | -0.5% | 6.6% | 11.2µM* | -8.0%
O=C(Cc1cccs1)N/N=C/c1ccccc1 | -6.8% | 7.7% | 45.4% | -2.1%
C=CCNC(=O)CCc1nnc(C2(c3ccc(Cl)cc3)CCC2)o1 | -5.9% | 53.1% | 12.6µM* | -0.9%
CC1CCC(C(C)C)C(OCC(O)C[N+]2(C)CCCCC2)C1 (stereo not given) | -7.1% | 5.8% | -9.7% | 26.4%
CC(=O)Nc1ccc(NC(=O)CSc2nccn2Cc2ccccc2)cc1 | -7.5% | 7.9% | 1.1% | 4.1%
O/N=C(/C[n+]1csc2ccccc21)c1ccccc1 | . | . | 0.9% | .
O=C(CCCc1ccccc1)NC12CC3CC(CC(C3)C1)C2 | ? | . | 2.82µM* | -10.4%
SMILES | Anesthetic bind | RGS12 GoLoco inh | BRCA1 expr up | ERG Ets-DNA blk
CCn1c(CSc2nnc3ccccn23)nc2cc(C(=O)O)ccc21 | -6.1% | 4.47µM* | -16.5% | ?
COc1ccc(C(=O)NCCc2c[nH]c3ccccc23)cc1 | -4.2% | . | 5.62µM* | 7.3%
CC(Oc1ccc(Cl)cc1Cl)c1nc(-c2ccccn2)no1 (stereo not given) | ? | 4.2% | 11.2µM* | .
CCOC(=O)c1c(S(=O)(=O)N2CCC(C(=O)N3CCN(c4cc(C)ccc4C)CC3)CC2)c(C)n(C)c1C | -9.8% | . | . | 9.4%
COc1cc([N+](=O)[O-])c2ncsc2c1 | -12.2% | 12.2% | 14.6% | 4.2%
N#Cc1ccccc1NC(=O)CSc1nnc(-c2ccccc2)n1-c1ccccc1 | -9.4% | -4.6% | -89.7% | 4.7%
COc1ccccc1OCCNC(=O)C(=O)c1c[nH]c2ccccc12 | 2.2% | 2.2% | 4.0% | 11.8%
Cc1cc(OC(C)C)c2c(-c3ccccc3)cc(=O)oc2c1 | 17.8µM* | -3.4% | -38.3% | 11.9%
COc1ccc(-c2csc(NCc3ccco3)n2)cc1C | -18.2% | 15.1% | 6.31µM* | -3.0%
